According to publication PMC7862700, “An all-to-all approach to the identification of sequence-specific readers for epigenetic DNA modifications on cytosine”:

Columns and labels:
Assay in all cases: DAPPL (digital affinity profiling via proximity ligation, sequencing); 10 mM Tris-HCl pH 7.5, 50 mM NaCl, 1 mM DTT, 4% glycerol, room temperature, 30 min; GST-TFs on glutathione beads, 16-mer random dsDNA library, 0.1% formaldehyde crosslink after washing; high values mean tight binding
FLI1 = target: T1, FLI1 (Homo sapiens, UniProt Q01543 1-452); details: protein: recombinant; tags: N-terminal GST; dsDNA, one strand shown
T1 sequence: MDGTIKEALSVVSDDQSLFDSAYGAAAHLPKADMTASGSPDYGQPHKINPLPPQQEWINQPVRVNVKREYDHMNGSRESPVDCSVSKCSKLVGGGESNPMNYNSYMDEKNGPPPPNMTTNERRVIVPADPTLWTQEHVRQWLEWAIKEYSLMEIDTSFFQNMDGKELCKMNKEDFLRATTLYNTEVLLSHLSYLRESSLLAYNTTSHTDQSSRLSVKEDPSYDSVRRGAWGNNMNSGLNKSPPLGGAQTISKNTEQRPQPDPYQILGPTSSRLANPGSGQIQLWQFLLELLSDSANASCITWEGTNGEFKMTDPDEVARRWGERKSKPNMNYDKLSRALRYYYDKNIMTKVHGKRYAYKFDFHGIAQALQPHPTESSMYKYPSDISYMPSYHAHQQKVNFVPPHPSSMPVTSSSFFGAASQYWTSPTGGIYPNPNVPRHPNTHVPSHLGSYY
In short: (§1)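 Human transcription factors were made in yeast as GST fusions, captured on glutathione beads and barcoded with DNA. With a tag-only sample included, the pool was incubated with 200 nmole of a random double-stranded 16-mer DNA library in Tris/NaCl/DTT/glycerol buffer at room temperature for 30 min, then crosslinked with 0.1% formaldehyde after washing, ligated by proximity, amplified and sequenced. For binding signal, each hexamer's read frequency for a factor is divided by its frequency for the tag-only sample.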

ELK1 = target: T2, ELK1 (Homo sapiens, UniProt P19419 1-428); details: protein: recombinant; tags: N-terminal GST; dsDNA, one strand shown
T2 sequence: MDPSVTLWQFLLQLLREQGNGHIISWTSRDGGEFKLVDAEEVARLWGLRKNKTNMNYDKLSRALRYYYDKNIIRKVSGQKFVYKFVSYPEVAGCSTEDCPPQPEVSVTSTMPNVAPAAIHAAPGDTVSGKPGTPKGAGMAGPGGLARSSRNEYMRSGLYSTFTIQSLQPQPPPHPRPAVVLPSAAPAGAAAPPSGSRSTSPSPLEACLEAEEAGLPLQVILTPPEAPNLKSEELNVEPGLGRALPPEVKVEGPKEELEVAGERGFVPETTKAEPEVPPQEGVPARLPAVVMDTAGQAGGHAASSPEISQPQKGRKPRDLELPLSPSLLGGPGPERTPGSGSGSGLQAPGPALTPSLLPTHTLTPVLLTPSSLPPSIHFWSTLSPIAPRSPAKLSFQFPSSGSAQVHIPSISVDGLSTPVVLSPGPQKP
In short: as §1

GABPA = target: T3, GABPA (Homo sapiens, UniProt Q06546 1-454); details: protein: recombinant; tags: N-terminal GST; dsDNA, one strand shown
T3 sequence: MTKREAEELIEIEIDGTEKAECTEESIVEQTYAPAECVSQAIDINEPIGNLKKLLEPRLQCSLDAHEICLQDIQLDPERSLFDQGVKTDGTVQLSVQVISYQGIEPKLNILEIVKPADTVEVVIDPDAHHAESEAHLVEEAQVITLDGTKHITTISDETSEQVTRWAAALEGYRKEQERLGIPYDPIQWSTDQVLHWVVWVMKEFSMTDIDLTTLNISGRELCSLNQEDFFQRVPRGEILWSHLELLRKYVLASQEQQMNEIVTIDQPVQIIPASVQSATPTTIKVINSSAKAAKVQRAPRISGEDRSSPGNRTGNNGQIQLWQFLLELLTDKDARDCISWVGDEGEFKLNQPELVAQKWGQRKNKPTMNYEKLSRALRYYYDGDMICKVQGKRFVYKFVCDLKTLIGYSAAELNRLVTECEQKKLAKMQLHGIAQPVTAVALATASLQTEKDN
In short: as §1

ERG = target: T4, ERG (Homo sapiens, UniProt P11308 1-479); details: protein: recombinant; tags: N-terminal GST; dsDNA, one strand shown
T4 sequence: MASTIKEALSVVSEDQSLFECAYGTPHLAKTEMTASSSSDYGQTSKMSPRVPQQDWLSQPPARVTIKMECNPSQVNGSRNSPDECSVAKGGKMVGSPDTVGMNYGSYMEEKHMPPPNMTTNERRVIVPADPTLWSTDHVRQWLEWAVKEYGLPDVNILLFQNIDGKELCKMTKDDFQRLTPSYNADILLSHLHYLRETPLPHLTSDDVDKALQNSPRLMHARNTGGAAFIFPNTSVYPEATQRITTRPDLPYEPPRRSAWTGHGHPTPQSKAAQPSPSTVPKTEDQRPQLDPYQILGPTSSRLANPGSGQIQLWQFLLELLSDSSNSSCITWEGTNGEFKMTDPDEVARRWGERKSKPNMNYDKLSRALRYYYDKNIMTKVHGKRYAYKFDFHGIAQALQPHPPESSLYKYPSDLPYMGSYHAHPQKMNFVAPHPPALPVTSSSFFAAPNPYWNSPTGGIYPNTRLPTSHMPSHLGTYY
In short: as §1

ELF1 = ELF1 (Homo sapiens, UniProt P32519 1-619); details: protein: recombinant; tags: N-terminal GST; dsDNA, one strand shown
In short: as §1

EHF = target: T5, EHF (Homo sapiens, UniProt Q9NZC4 1-300); details: protein: recombinant; tags: N-terminal GST; dsDNA, one strand shown
T5 sequence: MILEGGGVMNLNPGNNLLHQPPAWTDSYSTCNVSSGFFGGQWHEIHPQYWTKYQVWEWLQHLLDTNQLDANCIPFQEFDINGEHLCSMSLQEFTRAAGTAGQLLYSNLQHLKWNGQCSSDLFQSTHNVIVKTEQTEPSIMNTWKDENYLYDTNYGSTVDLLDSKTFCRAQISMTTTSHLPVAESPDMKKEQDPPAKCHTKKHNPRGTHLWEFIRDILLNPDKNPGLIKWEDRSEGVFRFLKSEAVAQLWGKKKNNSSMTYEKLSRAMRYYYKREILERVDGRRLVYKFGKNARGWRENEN
In short: as §1

SPI1 = SPI1 (Homo sapiens, UniProt P17947 1-270); details: protein: recombinant; tags: N-terminal GST; dsDNA, one strand shown
In short: as §1

SPIB = SPIB (Homo sapiens, UniProt Q01892 1-262); details: protein: recombinant; tags: N-terminal GST; dsDNA, one strand shown
In short: as §1

ELK3 = target: T6, ELK3 (Homo sapiens, UniProt P41970 1-407); details: protein: recombinant; tags: N-terminal GST; dsDNA, one strand shown
T6 sequence: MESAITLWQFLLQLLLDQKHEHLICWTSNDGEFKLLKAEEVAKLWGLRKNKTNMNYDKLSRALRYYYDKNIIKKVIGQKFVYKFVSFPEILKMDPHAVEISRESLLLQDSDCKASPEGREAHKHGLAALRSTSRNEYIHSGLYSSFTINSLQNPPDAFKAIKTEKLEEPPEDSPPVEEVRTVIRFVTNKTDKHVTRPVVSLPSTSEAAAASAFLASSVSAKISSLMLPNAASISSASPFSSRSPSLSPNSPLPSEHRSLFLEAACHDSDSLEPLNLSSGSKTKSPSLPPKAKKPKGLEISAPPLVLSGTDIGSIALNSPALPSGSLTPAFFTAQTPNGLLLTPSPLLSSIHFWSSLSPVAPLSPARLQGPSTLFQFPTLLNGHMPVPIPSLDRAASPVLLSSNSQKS
In short: as §1

FEV = target: T7, FEV (Homo sapiens, UniProt Q99581 1-238); details: protein: recombinant; tags: N-terminal GST; dsDNA, one strand shown
T7 sequence: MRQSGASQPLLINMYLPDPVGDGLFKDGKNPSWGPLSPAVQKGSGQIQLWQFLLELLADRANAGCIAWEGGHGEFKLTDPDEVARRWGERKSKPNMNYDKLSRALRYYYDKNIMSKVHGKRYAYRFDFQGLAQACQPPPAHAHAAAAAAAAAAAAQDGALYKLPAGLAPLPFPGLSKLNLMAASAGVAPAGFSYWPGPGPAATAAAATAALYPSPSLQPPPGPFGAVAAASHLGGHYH
In short: as §1

ETV5 = ETV5 (Homo sapiens, UniProt P41161 1-510); details: protein: recombinant; tags: N-terminal GST; dsDNA, one strand shown
In short: as §1

HSF1 = HSF1 (Homo sapiens, UniProt Q00613 1-529); details: protein: recombinant; tags: N-terminal GST; chain copies: 3; dsDNA, one strand shown
In short: as §1

SPIC = target: T8, SPIC (Homo sapiens, UniProt Q8N5J4 1-248); details: protein: recombinant; tags: N-terminal GST; dsDNA, one strand shown
T8 sequence: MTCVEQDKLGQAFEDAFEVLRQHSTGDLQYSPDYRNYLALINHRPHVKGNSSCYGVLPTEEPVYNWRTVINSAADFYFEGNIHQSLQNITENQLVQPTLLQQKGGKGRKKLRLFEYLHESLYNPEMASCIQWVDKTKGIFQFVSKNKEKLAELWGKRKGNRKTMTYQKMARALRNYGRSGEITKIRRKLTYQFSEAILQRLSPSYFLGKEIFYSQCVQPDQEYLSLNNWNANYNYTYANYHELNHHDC
In short: as §1

ELF4 = ELF4 (Homo sapiens, UniProt Q99607 1-663); details: protein: recombinant; tags: N-terminal GST; dsDNA, one strand shown
In short: as §1

ELK4 = target: T9, ELK4 (Homo sapiens, UniProt P28324-2 1-405); details: protein: recombinant; tags: N-terminal GST; dsDNA, one strand shown
T9 sequence: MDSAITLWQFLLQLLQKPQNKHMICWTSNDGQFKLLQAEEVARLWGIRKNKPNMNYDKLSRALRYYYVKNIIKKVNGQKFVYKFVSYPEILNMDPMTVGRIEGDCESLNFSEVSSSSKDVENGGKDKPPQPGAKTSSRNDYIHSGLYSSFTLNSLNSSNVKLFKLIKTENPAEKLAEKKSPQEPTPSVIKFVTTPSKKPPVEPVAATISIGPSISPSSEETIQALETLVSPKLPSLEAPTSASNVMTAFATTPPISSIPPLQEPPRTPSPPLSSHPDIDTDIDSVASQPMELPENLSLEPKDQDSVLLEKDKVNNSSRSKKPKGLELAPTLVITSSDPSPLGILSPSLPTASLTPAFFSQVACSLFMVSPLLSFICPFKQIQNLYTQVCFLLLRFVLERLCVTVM
In short: as §1

ETV2 = target: T10, ETV2 (Homo sapiens, UniProt O00321 1-342); details: protein: recombinant; tags: N-terminal GST; dsDNA, one strand shown
T10 sequence: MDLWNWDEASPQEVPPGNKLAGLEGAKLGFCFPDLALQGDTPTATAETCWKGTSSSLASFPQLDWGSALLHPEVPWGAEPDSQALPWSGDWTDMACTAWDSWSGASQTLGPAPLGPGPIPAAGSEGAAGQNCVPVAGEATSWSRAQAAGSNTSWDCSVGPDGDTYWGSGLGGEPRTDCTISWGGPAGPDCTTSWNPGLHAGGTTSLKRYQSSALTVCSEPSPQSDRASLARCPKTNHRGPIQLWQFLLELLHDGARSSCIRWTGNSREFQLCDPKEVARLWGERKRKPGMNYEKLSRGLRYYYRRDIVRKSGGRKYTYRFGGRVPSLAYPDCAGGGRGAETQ
In short: as §1

ELF3 = target: T11, ELF3 (Homo sapiens, UniProt P78545 1-371); details: protein: recombinant; tags: N-terminal GST; dsDNA, one strand shown
T11 sequence: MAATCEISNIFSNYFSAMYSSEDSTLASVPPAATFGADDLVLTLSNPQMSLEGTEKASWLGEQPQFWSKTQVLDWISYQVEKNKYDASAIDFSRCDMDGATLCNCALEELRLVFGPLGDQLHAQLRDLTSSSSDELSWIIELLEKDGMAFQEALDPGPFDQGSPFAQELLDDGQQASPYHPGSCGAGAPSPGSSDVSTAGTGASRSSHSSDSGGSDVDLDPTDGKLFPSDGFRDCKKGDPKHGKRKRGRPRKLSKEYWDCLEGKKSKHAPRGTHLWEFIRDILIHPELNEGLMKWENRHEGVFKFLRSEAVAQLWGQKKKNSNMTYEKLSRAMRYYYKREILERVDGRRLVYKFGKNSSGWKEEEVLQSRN
In short: as §1

CRX = CRX (Homo sapiens, UniProt O43186 1-299); details: protein: recombinant; tags: N-terminal GST; dsDNA, one strand shown
In short: as §1

ETV1 = ETV1 (Homo sapiens, UniProt P50549 1-477); details: protein: recombinant; tags: N-terminal GST; dsDNA, one strand shown
In short: as §1

CRX, sequence (O43186 whole entry): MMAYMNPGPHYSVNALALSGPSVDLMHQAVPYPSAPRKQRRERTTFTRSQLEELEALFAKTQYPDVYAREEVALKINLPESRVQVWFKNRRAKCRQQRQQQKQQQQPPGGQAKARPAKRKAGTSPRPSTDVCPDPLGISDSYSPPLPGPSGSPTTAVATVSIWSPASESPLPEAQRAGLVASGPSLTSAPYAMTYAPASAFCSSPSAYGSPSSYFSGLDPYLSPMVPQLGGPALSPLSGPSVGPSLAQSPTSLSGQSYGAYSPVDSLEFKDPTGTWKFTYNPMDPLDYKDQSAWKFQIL
ELF4, sequence (Q99607 whole entry): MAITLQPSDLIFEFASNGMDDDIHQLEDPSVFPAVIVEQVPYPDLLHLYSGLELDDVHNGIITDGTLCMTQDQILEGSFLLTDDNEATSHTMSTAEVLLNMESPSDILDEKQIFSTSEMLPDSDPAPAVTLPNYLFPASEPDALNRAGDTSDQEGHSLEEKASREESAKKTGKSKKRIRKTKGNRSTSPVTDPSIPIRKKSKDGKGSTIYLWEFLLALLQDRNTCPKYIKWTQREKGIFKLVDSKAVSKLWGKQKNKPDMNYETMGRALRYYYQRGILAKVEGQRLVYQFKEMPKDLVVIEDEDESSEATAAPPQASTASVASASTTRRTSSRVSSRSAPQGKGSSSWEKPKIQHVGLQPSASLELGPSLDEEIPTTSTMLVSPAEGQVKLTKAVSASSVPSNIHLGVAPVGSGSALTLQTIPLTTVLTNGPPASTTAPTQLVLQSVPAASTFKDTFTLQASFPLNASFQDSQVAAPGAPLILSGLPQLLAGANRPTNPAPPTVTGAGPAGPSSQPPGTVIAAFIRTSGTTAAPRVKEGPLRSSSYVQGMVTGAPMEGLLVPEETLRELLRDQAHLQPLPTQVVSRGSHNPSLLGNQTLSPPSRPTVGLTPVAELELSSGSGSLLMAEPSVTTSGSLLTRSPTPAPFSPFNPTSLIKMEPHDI
HSF1, sequence (Q00613 whole entry): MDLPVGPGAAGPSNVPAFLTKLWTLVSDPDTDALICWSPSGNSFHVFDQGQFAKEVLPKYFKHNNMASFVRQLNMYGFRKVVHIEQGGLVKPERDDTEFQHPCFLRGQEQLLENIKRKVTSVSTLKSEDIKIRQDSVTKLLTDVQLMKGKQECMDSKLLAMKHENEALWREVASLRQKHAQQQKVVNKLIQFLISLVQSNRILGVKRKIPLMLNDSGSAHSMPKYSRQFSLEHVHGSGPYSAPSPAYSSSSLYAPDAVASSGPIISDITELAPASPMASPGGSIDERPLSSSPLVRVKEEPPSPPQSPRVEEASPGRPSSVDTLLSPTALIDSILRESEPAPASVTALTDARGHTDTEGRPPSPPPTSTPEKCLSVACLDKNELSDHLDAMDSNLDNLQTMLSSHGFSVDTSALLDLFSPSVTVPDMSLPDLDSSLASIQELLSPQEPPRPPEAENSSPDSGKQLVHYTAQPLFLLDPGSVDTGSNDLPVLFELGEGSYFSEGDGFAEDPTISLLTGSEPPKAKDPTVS
ELF1, sequence (P32519 whole entry): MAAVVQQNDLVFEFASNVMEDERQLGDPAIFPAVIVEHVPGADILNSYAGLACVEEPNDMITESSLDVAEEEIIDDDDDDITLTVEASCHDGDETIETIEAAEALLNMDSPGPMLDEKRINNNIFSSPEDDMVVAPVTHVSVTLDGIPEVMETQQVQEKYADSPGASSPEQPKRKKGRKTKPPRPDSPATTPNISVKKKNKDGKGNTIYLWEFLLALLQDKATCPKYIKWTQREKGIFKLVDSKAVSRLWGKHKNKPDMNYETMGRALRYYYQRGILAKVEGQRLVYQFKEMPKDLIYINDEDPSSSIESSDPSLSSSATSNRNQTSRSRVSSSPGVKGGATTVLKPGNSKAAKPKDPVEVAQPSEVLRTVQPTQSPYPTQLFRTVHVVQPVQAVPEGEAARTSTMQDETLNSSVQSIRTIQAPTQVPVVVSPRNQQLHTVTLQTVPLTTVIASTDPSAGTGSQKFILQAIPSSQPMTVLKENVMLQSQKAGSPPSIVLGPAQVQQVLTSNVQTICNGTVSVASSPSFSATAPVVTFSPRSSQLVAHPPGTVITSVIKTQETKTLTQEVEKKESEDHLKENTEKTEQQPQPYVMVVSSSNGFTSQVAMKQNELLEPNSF
ETV5, sequence (P41161 whole entry): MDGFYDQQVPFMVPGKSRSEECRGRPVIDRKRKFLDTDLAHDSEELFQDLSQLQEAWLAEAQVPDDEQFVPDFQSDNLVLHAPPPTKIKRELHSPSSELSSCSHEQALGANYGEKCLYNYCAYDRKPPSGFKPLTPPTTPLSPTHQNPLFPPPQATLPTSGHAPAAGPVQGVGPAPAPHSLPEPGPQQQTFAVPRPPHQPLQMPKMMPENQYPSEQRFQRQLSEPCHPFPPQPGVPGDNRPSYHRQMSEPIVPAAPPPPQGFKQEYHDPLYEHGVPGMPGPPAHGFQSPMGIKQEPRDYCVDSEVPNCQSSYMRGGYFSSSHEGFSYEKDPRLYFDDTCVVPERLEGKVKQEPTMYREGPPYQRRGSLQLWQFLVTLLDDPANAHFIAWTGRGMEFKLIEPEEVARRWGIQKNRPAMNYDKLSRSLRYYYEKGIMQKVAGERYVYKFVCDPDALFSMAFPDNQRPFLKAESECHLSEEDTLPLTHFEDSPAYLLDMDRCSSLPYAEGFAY
SPIB, sequence (Q01892 whole entry): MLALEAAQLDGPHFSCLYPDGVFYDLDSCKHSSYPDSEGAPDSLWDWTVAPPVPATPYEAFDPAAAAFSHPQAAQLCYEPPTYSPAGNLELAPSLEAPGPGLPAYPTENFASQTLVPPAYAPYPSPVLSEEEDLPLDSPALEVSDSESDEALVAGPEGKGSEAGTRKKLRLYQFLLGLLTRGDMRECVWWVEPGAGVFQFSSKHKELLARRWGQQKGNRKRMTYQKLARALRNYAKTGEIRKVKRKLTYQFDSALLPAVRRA
ETV1, sequence (P50549 whole entry): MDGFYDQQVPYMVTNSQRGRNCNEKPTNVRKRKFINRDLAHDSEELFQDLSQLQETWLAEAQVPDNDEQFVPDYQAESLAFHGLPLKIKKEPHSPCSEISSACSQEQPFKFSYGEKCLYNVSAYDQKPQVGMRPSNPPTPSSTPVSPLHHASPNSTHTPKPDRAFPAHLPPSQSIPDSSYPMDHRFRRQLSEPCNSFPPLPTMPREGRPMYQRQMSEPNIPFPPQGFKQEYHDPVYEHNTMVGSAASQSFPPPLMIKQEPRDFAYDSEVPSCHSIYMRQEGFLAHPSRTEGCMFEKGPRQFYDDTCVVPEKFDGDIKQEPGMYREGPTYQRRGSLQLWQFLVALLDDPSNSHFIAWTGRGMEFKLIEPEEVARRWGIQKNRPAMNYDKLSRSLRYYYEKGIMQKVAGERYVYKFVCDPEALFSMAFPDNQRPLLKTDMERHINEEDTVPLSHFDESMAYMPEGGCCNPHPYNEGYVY

For CTTTCA, the binding signal (FLI1) was 1.45 fold enrichment (6-mer frequency, TF over GST control), the binding signal (ELK1) was 1.32 fold enrichment (6-mer frequency, TF over GST control) and the binding signal (GABPA) was 1.46 fold enrichment (6-mer frequency, TF over GST control). For the same sequence, the binding signal (ERG) was 1.23 fold enrichment (6-mer frequency, TF over GST control), the binding signal (ELF1) was 1.41 fold enrichment (6-mer frequency, TF over GST control) and the binding signal (EHF) was 1.3 fold enrichment (6-mer frequency, TF over GST control). The binding signal (SPI1) was 1.45 fold enrichment (6-mer frequency, TF over GST control), the binding signal (SPIB) was 1.28 fold enrichment (6-mer frequency, TF over GST control) and the binding signal (ELK3) was 1.36 fold enrichment (6-mer frequency, TF over GST control). For the same sequence, the binding signal (FEV) was 1.31 fold enrichment (6-mer frequency, TF over GST control), the binding signal (ETV5) was 1.26 fold enrichment (6-mer frequency, TF over GST control) and the binding signal (HSF1) was 1.28 fold enrichment (6-mer frequency, TF over GST control). The binding signal (SPIC) was 1.37 fold enrichment (6-mer frequency, TF over GST control), the binding signal (ELF4) was 1.44 fold enrichment (6-mer frequency, TF over GST control) and the binding signal (ELK4) was 1.54 fold enrichment (6-mer frequency, TF over GST control). For the same sequence, the binding signal (ETV2) was 1.42 fold enrichment (6-mer frequency, TF over GST control), the binding signal (ELF3) was 1.18 fold enrichment (6-mer frequency, TF over GST control) and the binding signal (CRX) was 1.25 fold enrichment (6-mer frequency, TF over GST control). For the same sequence, the binding signal (ETV1) was 1.45 fold enrichment (6-mer frequency, TF over GST control).
